# The source made the active and inactive calls.
# How the values were obtained:
# [1] = target: Albumin (Bos taurus) (UniProt P02769); assay: compounds binding labelled BSA control protein – biochemical, small-molecule microarray, Alexa647 label, 635/667 nm fluorescence, artefact control for SMM control protein annotation, profiling panel (AID 1118); details: BSA-A647 binding, fluorescence 635 nm, higher = more signal;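 further: score merges 667 nm emission intensity and signal-to-noise per printed compound spot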
# Sequence of Albumin (Bos taurus) (P02769 whole entry, looked up): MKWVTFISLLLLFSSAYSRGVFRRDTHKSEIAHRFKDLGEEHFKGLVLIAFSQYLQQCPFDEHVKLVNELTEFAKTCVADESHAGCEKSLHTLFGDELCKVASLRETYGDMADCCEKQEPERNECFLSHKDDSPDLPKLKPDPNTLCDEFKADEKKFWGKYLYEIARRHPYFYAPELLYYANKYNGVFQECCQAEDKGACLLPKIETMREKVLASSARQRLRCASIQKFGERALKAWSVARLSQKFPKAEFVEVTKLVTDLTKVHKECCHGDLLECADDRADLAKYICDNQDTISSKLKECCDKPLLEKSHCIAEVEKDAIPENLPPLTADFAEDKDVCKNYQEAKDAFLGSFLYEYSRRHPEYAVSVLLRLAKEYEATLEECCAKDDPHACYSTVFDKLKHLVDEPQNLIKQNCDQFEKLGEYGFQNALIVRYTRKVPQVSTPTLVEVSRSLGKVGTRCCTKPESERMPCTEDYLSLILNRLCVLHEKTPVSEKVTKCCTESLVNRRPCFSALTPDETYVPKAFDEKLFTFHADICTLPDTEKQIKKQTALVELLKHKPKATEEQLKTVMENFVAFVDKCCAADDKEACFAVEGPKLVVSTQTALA
# [2] = probe aXIP binding to arrayed compounds – biochemical, NeuroSMM set, 635/667 nm fluorescence, primary screen (AID 1119); details: small-molecule microarray, higher = more signal, called active from +8 up or from −8 down;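 further: probe is the protein aXip251-270 applied at 1 µg/mL to compound-printed slides; binding of probe to printed compounds measured as 667 nm fluorescence plus signal to noise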
# [3] = probe aNOTCH3 binding on compound microarray – biochemical, small-molecule microarray, 635/667 nm fluorescence, primary screen (AID 1120); details: higher = more signal;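 further: probe is a biotin-tagged antibody raised against NOTCH3 rather than NOTCH3 protein; score merges spot fluorescence near 667 nm with spot signal to noise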
# [4] = probe aNOTCH2 binding on compound microarray – biochemical, small-molecule microarray, 635/667 nm fluorescence, primary screen (AID 1121); details: higher = more signal;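 further: score merges feature fluorescence read at 667 nm with its signal to noise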
# [5] = target: Carbonic anhydrase 2 (Homo sapiens) (UniProt P00918); assay: compounds binding carbonic anhydrase 2 – biochemical, small-molecule microarray, Alexa647-labelled CAII, profiling panel (AID 1122); details: CAII-A647 binding fluorescence, higher = more signal
# [6] = COS7 lysate on small-molecule microarray, probe aHis, 635 nm (AID 1123); details: COS7 cell lysate, fluorescence, higher = more signal;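 further: z-score combines 667nm fluorescence intensity with signal-to-noise per printed compound spot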
# [7] = probe aLAP1 signal on lysate-treated microarray – cell lysate, small-molecule microarray, COS7 lysate, primary screen (AID 1124); details: probe aLAP1, fluorescence, higher = more signal;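 further: lysate comes from COS7 cells expressing LAP1 and is applied at 0.3 µg/mL; score merges spot fluorescence near 667 nm with signal-to-noise over triplicate slides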
# [8] = system: Sam68 (KHDRBS1); assay: compounds binding KHDRBS1 protein – biochemical, small-molecule microarray, 635 nm fluorescence, primary screen (AID 1125); details: higher = more signal;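 further: score merges 667 nm channel intensity with signal to noise over triplicate slides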
# [9] = system: Chordin-like protein 2 (CHRDL2); assay: compounds binding chordin-like 2 – biochemical, small-molecule microarray, 635 nm fluorescence, primary screen (AID 1126); details: fluorescence 635 nm, higher = more signal;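 further: printed compound slides probed with Chrdl2 protein at 4 µg/mL for 1 h at 4 C; score merges 667 nm emission intensity with signal to noise over three replicate slides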
# [10] = target: Concanavalin-A (Canavalia ensiformis) (UniProt P02866); assay: compounds binding concanavalin A lectin – biochemical, small-molecule microarray, Alexa647 label, 635 nm, artefact control for SMM control protein annotation, primary screen (AID 1127); details: ConA-A647 binding fluorescence, higher = more signal;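 further: z combines 667 nm emission intensity with signal-to-noise across three replicate slides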
# Sequence of Concanavalin-A (Canavalia ensiformis) (P02866 whole entry, looked up): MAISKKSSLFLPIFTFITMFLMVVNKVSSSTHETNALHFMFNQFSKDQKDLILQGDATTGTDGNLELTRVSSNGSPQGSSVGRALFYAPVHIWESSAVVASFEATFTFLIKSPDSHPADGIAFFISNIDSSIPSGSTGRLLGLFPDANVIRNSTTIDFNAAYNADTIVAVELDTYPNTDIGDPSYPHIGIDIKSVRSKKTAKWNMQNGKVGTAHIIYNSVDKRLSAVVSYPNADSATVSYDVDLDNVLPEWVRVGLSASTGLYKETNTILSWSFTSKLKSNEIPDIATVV
SMILES,composite z-score [1],composite Z-score [2],composite z-score [3],composite z-score [4],composite z-score [5],composite z-score [6],composite z-score [7],composite z-score [8],composite z-score [9],composite z-score [10]
CCCC=C(CCC)[C@@H](NS(=O)(=O)c1cccs1)c1ccc(C(=O)OC)cc1,1.06,-0.227 (inactive),0.17,0.0592,0.748,2.94,0.157,1.32,-1.19,1.17
C#CCNC(=O)[C@H](Cc1ccccc1)NC(=O)CCC(=O)O,-1.09,1.42 (inactive),-0.262,-0.161,-0.124,-0.301,0.236,-1.74,-0.471,-1.83
Cc1ccc(S[C@]2(C(=O)NCCN3CCOCC3)CC(=O)N(Cc3ccccc3)[C@@H]2c2ccc(CO)cc2I)cc1,0.285,0.994 (inactive),-0.165,-0.14,0.667,1.43,0.202,-0.388,-1.59,-0.112
CC(C)(C)OC(=O)CC[C@@]1(C(N)=O)N=C(c2ccc(OCCCO)cc2)O[C@@H]1c1ccccc1,0.604,-0.327 (inactive),0.3,0.011,0.758,2.99,0.26,1.3,-0.796,0.722
COc1ccc([Si](C)(C)[C@H]2[C@H](CCO)O[C@@]3(C(=O)N(Cc4ccc(N5C(=O)COc6ccccc65)cc4)c4ccccc43)[C@@H]2C)cc1,0.373,0.485 (inactive),-0.241,-0.176,-0.05,0.303,-0.0122,0.504,-1.13,-0.116
[N-]=[N+]=NCc1ccccc1[C@@H]1OC(c2ccc(OCCCO)cc2)=N[C@]1(CCS(=O)(=O)c1ccccc1)C(=O)NCc1ccccc1,0.732,0.0035 (inactive),0.946,0.257,0.694,1.89,1.77,1.3,0.518,1.11
COC(=O)[C@@]1(Cc2ccccc2)[C@H]2c3cc(C(=O)N4CCCC4)n(Cc4cccc5ccccc45)c3C[C@H]2CN1C(=O)c1ccccc1,0.942,0.304 (inactive),1.44,0.707,0.741,1.54,0.539,0.621,-0.975,0.308
COCCOC(=O)N1C(=O)[C@@]2(c3ccccc31)[C@H](c1ccccc1OCCO)N1[C@H](c3ccccc3)[C@H](c3ccccc3)OC(=O)[C@H]1[C@@H]2C(=O)Nc1nc2ccccc2s1,0.665,0.746 (inactive),0.133,-0.089,0.481,1.52,1.69,1.31,0.651,1.18
Cc1ccc(S[C@]2(C(=O)NC(C)C)CC(=O)N(Cc3ccccc3Cl)[C@@H]2c2ccc(CO)cc2I)cc1,0.408,0.219 (inactive),-0.469,-0.168,0.779,1.21,-0.147,0.462,-0.793,-0.139
COCCCNC(=O)[C@@]1(Cc2ccccc2)N=C(c2ccc(OCCCO)cc2)O[C@H]1c1ccccc1,0.893,1.14 (inactive),0.374,0.308,0.79,2.9,-0.0127,1.29,-1.1,1.12
[N-]=[N+]=NCc1ccccc1C[C@]1(C(=O)O)N=C(c2ccc(OCCCO)cc2)O[C@H]1c1ccccc1N=[N+]=[N-],0.82,-0.17 (inactive),0.238,0.0755,0.55,2.64,0.571,1.32,-0.958,1.05
C=CCOC(=O)[C@H]1[C@@H]2C(=O)O[C@@H](c3ccccc3)[C@@H](c3ccccc3)N2[C@@H](c2ccc(OCCOC(=O)[C@H]3C[C@H]4C(=O)N5CCC[C@H]5C(=O)N4[C@H]3c3ccc(O)cc3)cc2)[C@]12C(=O)Nc1ccc(I)cc12,-0.124,5.37 (inactive),1.47,0.755,0.364,3.31,1.13,1.31,1.06,0.955
CCOC(=O)C[C@H]1[C@H](OC(=O)Cc2ccc3c(c2)OCO3)[C@@H](NC(=O)c2ccc(-c3ccccc3)cc2)c2cc(OCCCO)ccc2N1C(=O)Cc1ccc(OC)cc1,0.641,0.0844 (inactive),0.121,0.0126,0.0713,0.365,0.597,0.843,0.236,0.152
COCCOC(=O)N1C(=O)[C@@]2(c3cc(C#CCCO)ccc31)[C@H](C(=O)N1CCN(c3ncccn3)CC1)[C@H]1C(=O)O[C@H](c3ccccc3)[C@H](c3ccccc3)N1[C@@H]2c1ccccc1OCCO,0.922,-0.07 (inactive),0.195,-0.134,0.582,1.76,0.186,1.31,0.207,1.14
CCCC[C@H]1OB(O)C[C@H]2C1=C(COc1ccccc1)C[C@H]1C(=O)N(C)C(=O)[C@H]12,-0.137,-0.252 (inactive),-0.0046,-0.0596,-0.0293,0.486,0.0594,-0.348,0.497,-0.271
Cc1ccc(C(C)CC(O)C2C=CC3C(=O)N(c4ccccc4)C(=O)C3N2Nc2ccc([N+](=O)[O-])cc2)o1 (stereo not given),0.861,-0.608 (inactive),0.222,0.0129,0.788,1.96,0.67,1.32,0.595,0.977
C=C(COC)/C(=C/C[C@@H](OC(C)=O)c1ccc(CO)o1)c1cnc2ccccc2c1,0.555,0.319 (inactive),0.25,0.0616,0.944,0.229,0.846,1.29,1.39,1.2
COc1cc2c(cc1O)C(C1CC1)N(Cc1cc3c(cc1Br)OCO3)CC2 (stereo not given),0.137,-0.431 (inactive),-0.318,-0.0703,0.593,0.478,0.283,-1.09,-0.14,-0.207
[N-]=[N+]=NCc1ccccc1C[C@@]1(C(=O)NCC(O)CO)N=C(c2ccc(OCCCO)cc2)O[C@@H]1c1ccccc1N=[N+]=[N-] (stereo not given in full),0.987,1.26 (inactive),0.318,-0.0814,0.69,3.14,0.791,1.31,-0.655,1.1
CN1C(=O)C2C=CC(C(O)C3CCCCC3)N(Nc3ccc([N+](=O)[O-])cc3[N+](=O)[O-])C2C1=O (stereo not given),0.892,-0.131 (inactive),0.23,0.0302,0.732,2.62,0.605,1.31,-0.384,0.955
CCCC=C(CCC)[C@@H](NC(=O)Oc1ccc(F)cc1)c1ccc(C(=O)OC)cc1,0.673,-0.594 (inactive),0.209,-0.0817,0.31,1.9,0.0052,1.19,-0.813,0.977
O=C1c2ccccc2[C@@]2(Cc3ccccc3N(CC(F)(F)F)C2=O)[C@H](c2ccc(CO)cc2)N1Cc1ccccc1Cl,-0.465,0.142 (inactive),-0.191,-0.228,-0.227,-0.0414,-0.153,0.428,0.929,0.409
C=C(C)C1C(=C)CN([C@H](CO)c2ccccc2)C1=O (stereo not given in full),0.16,1.66 (inactive),-0.0967,-0.133,-0.0056,-0.583,-0.133,-0.245,0.117,-0.844
O=C(NCc1ccccc1)[C@@H]1c2ccccc2C(=O)N(CC23CC4CC(CC(C4)C2)C3)[C@H]1c1ccc(CO)cc1,0.438,1.23 (inactive),-0.274,-0.265,0.467,0.813,1.17,1.28,0.452,1.1
COCCOC(=O)N1C(=O)[C@@]2(c3cc(C#CC4=CCCCC4)ccc31)[C@H](C(=O)Nc1nc3ccccc3s1)[C@H]1C(=O)O[C@H](c3ccccc3)[C@H](c3ccccc3)N1[C@@H]2c1ccc(OCCO)cc1,0.1,-0.114 (inactive),0.0286,-0.148,0.0924,0.417,0.338,1.16,0.984,1.03
COCCOC(=O)N1C(=O)[C@@]2(c3cc(C#CC4(O)CCCCCC4)ccc31)[C@H](c1ccc(O)cc1)N1[C@H](c3ccccc3)[C@H](c3ccccc3)OC(=O)[C@H]1[C@@H]2C(=O)Nc1nc2ccccc2s1,0.873,0.0656 (inactive),0.499,0.203,0.362,1.85,0.552,1.32,0.524,0.785
CCCCC=C[C@@H](NC(=O)Oc1cccc(C(F)(F)F)c1)c1ccccc1,1.02,0.505 (inactive),0.888,0.39,0.755,0.183,-0.403,1.27,-0.0519,1.13
CN1C2C=C(CCCO)C(C3C(=O)N(C(N)=O)C(=O)C32)C1c1ccc(CN2CCCC2)cc1 (stereo not given),-1.07,-0.275 (inactive),-0.326,-0.152,-0.452,-0.0732,-0.579,-1.18,-0.686,-0.34
